Holding throughout (assay): NCI-60 one-dose screen, 48 h (100 = growth as untreated, 0 = no growth, -100 = all killed)
One assay concerns HCT-15 colon. Particulars: 10 µM unless noted.
For the next assay, the system named is HT29 colon. Particulars: 10 µM unless noted.
In a further assay the test system is SNB-75 CNS. The settings on record: 10 µM unless noted.
In a further assay the test system is SNB-19 CNS. The settings on record: 10 µM unless noted.
Another assay deals with U251 CNS. Particulars: 10 µM unless noted.
The subject of another assay is PC-3 prostate. The settings on record: 10 µM unless noted.
For the next assay, the system named is SK-MEL-5 melanoma. Particulars: 10 µM unless noted.
The next assay has as its system UACC-62 melanoma. The settings on record: 10 µM unless noted.
For another assay, the system named is LOX IMVI melanoma. The settings on record: 10 µM unless noted.
In the next assay the test system is SK-MEL-28 melanoma. The settings on record: 10 µM unless noted.
In the next assay the test system is SK-MEL-2 melanoma. The settings on record: 10 µM unless noted.
A further assay relates to EKVX NSCLC. The settings on record: 10 µM unless noted.
A further assay has as its system SN12C renal. Particulars: 10 µM unless noted.
The subject of the next assay is UO-31 renal. The settings on record: 10 µM unless noted.
In another assay the test system is TK-10 renal. Particulars: 10 µM unless noted.
Another assay concerns ACHN renal. The settings on record: 10 µM unless noted.
For a further assay, the system named is A498 renal. Particulars: 10 µM unless noted.
The next assay relates to CCRF-CEM leukemia. The settings on record: 10 µM unless noted.
The subject of another assay is MOLT-4 leukemia. The settings on record: 10 µM unless noted.
A further assay deals with CAKI-1 renal. Particulars: 10 µM.

SMILES strings stand for the structures. The panel holds about 83,000 compounds, 20% with a hit somewhere; the sample as a whole holds those more often.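 Single-dose data. Exposure time 48 hours. Values below 10 considered active.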 A number with no mark means an inactive call. The source made the active and inactive calls.

In the case of `CC(C)C[C@H]1C(=O)O[C@H](C(C)C)C(=O)N(C)[C@@H](C(C)C)C(=O)O[C@H](C(C)C)C(=O)N(C)[C@@H](C(C)C)C(=O)O[C@H](C(C)C)C(=O)N1C`, the growth with HCT-15 colon is 16.6%; in the assay on HT29 colon, 8.39% (active); in the assay with SNB-75 CNS it was 7.5% (active); with SNB-19 CNS, 22.4%; in the assay with U251 CNS, 14.1%; in the assay with PC-3 prostate, 14.5%. The growth in the assay with SK-MEL-5 melanoma is -32% (active); in the assay with UACC-62 melanoma, 9.49% (active); in the assay with LOX IMVI melanoma, 9.57% (active); in the assay with SK-MEL-28 melanoma, 38.2%; with SK-MEL-2 melanoma, -17.8% (active); in the assay on EKVX NSCLC, 22.6%. The growth in the assay on SN12C renal is 8.19% (active); in the assay on UO-31 renal, -9.26% (active); in the assay on TK-10 renal, 11.9%; with ACHN renal, 10%; in the assay with A498 renal, -6.04% (active); in the assay on CCRF-CEM leukemia it was 11.3%. Also, the growth in the assay with MOLT-4 leukemia was 0.456% (active).

For `CC[C@@](C)(NC(=O)C(C)(C)NC(=O)[C@@H](NC(=O)[C@@H]1CCCN1C(=O)C(C)(C)NC(=O)[C@H](CC(C)C)NC(=O)CNC(=O)C(C)(C)NC(=O)[C@@H](NC(=O)C(C)(C)NC(=O)[C@H](CCC(N)=O)NC(=O)[C@H](C)NC(=O)C(C)(C)NC(=O)[C@H](C)NC(=O)C(C)(C)NC(=O)[C@@H]1CCCN1C(=O)C(C)(C)NC(C)=O)C(C)C)C(C)C)C(=O)N[C@@H](CCC(N)=O)C(=O)N[C@@H](CCC(N)=O)C(=O)N[C@H](CO)Cc1ccccc1`, the growth with HCT-15 colon was 98% [4.25 µM]; in the assay with HT29 colon, 17.4% [4.25 µM]; with SNB-75 CNS, 3.47% [4.25 µM] (active); with SNB-19 CNS it was 21% [4.25 µM]; in the assay with U251 CNS, 33.1% [4.25 µM]; with PC-3 prostate it was 16.2% [4.25 µM]. Also, the growth with SK-MEL-5 melanoma was -39.8% [4.25 µM] (active); with UACC-62 melanoma, 47.5% [4.25 µM]; in the assay on LOX IMVI melanoma it was 4.55% [4.25 µM] (active); with SK-MEL-28 melanoma, 27.5% [4.25 µM]; in the assay on SK-MEL-2 melanoma it was -9.91% [4.25 µM] (active); with EKVX NSCLC it was 71.6% [4.25 µM]. Besides, the growth is 12.8% [4.25 µM] with SN12C renal; 89.5% [4.25 µM] in the assay with UO-31 renal; 90% [4.25 µM] in the assay on TK-10 renal; 107% [4.25 µM] in the assay with ACHN renal; 54.9% [4.25 µM] in the assay with A498 renal; 35.6% [4.25 µM] in the assay with CCRF-CEM leukemia. In the assay with MOLT-4 leukemia, the growth is 8.53% [4.25 µM] (active).

For `Cc1nn(-c2ccccc2)c2nc(CCl)[nH]c(=O)c12`, the growth in the assay with HCT-15 colon is 90.6%; with HT29 colon it was 106%; in the assay on SNB-75 CNS, 93.9%; with SNB-19 CNS it was 89.4%; with U251 CNS, 101%; in the assay on PC-3 prostate, 102%. Besides, the growth is 98.7% in the assay with SK-MEL-5 melanoma; 96.2% in the assay with UACC-62 melanoma; 2.09% (active) in the assay on LOX IMVI melanoma; 110% with SK-MEL-28 melanoma; 105% with SK-MEL-2 melanoma; 99.2% in the assay with EKVX NSCLC. Further, the growth in the assay on SN12C renal was 95.7%; in the assay on UO-31 renal it was -86.3% (active); with TK-10 renal it was 63.3%; in the assay on ACHN renal it was 90.3%; in the assay with CAKI-1 renal, 99.6%; in the assay on MOLT-4 leukemia, 79.6%.

Consider `CCOC(=O)c1c(NCC(=O)Nc2cccc(Cl)c2)sc2c1CCCC2`, for which the growth is 66.4% in the assay on HCT-15 colon; 101% in the assay with HT29 colon; 59.5% in the assay on SNB-75 CNS; 82.7% in the assay with SNB-19 CNS; 63.6% in the assay on U251 CNS; 73.6% in the assay with PC-3 prostate. Further, the growth in the assay on SK-MEL-5 melanoma was 84.5%; in the assay with UACC-62 melanoma it was 61.9%; in the assay with LOX IMVI melanoma, 35.3%; in the assay with SK-MEL-28 melanoma, 89.5%; with SK-MEL-2 melanoma, 93.5%; with EKVX NSCLC, 89.9%. Also, the growth is 73% in the assay on SN12C renal; 76.4% in the assay on UO-31 renal; 146% with TK-10 renal; 88.7% in the assay with ACHN renal; 68.4% in the assay on CAKI-1 renal; 58% in the assay on CCRF-CEM leukemia. Further, the growth with MOLT-4 leukemia was 47.2%.

Take `O=C(c1cccc(F)c1)n1ccc2cc(NC(=S)Nc3cccnc3)ccc21`: the growth was 89.6% with HCT-15 colon; 103% in the assay with HT29 colon; 90.6% in the assay with SNB-75 CNS; 86.5% in the assay on SNB-19 CNS; 95.1% in the assay on U251 CNS; 96.5% in the assay with PC-3 prostate. The growth in the assay with SK-MEL-5 melanoma was 99.6%; in the assay with UACC-62 melanoma it was 86.8%; in the assay with LOX IMVI melanoma it was 99%; with SK-MEL-28 melanoma it was 106%; with SK-MEL-2 melanoma, 102%; in the assay on EKVX NSCLC, 105%. For the same compound, the growth in the assay on SN12C renal is 95.9%; in the assay on UO-31 renal, 83.3%; in the assay with TK-10 renal it was 94.8%; with CAKI-1 renal it was 97%; in the assay on A498 renal, 92.4%; with CCRF-CEM leukemia, 83.1%. Also, the growth in the assay with MOLT-4 leukemia is 84.9%.

For the compound `CCOC(=O)c1c(NC(=O)c2ccc(C(C)(C)C)cc2)sc2cc(OCCN3CCCCC3)ccc12`, the growth in the assay with HCT-15 colon is 22.3%; with HT29 colon, 24.3%; in the assay on SNB-75 CNS, 94.7%; in the assay on SNB-19 CNS, 55.6%; in the assay with U251 CNS it was 45.3%; with PC-3 prostate, 76.2%. In addition, the growth in the assay on SK-MEL-5 melanoma is 96.9%; in the assay with UACC-62 melanoma, 102%; with LOX IMVI melanoma it was -74.4% (active); in the assay on SK-MEL-28 melanoma it was 104%; with SK-MEL-2 melanoma, 98.6%; with EKVX NSCLC, 87.5%. Further, the growth in the assay on SN12C renal was 78.1%; in the assay with UO-31 renal, 74.5%; in the assay on ACHN renal it was 93%; with CAKI-1 renal, 84.2%; in the assay on CCRF-CEM leukemia it was 56.2%; with MOLT-4 leukemia, 72.3%.

On to `NS(=O)(=O)c1ccc(Nc2nc(N/N=C/c3ccc(F)cc3)nc(Nc3ccccc3)n2)cc1`, for which the growth with HCT-15 colon was 79.3%; in the assay with HT29 colon it was 4.73% (active); in the assay with SNB-75 CNS it was 96.4%; in the assay on SNB-19 CNS, 69.9%; in the assay on U251 CNS, 11.9%; in the assay with PC-3 prostate it was 39.9%. Besides, the growth with SK-MEL-5 melanoma is 38.1%; with UACC-62 melanoma, 60.5%; with LOX IMVI melanoma it was 60.6%; with SK-MEL-28 melanoma it was 63.3%; with SK-MEL-2 melanoma, -9.45% (active); in the assay with EKVX NSCLC it was 62.7%. Besides, the growth with SN12C renal was 50.3%; in the assay with UO-31 renal, 66.2%; in the assay with TK-10 renal, 1.71% (active); with CAKI-1 renal, 56.8%; with CCRF-CEM leukemia it was 20%; in the assay with MOLT-4 leukemia it was 21.8%.
